PubChem BioAssay (Tox21)
Results filed as inconclusive are left out. Entries that show only a call come without a potency. Active and inactive are the calls of the source. Unless noted, calls follow the shape of the dose curve; as a rule, active = well fitted curve in the direction sought with a large enough effect in the repeat runs; inconclusive = weak or mixed curves; inactive = no such curve, though single readings can be large; an effect the other way counts as inactive or inconclusive.

Target: Nuclear receptor subfamily 1 group I member 3 (Homo sapiens) (UniProt Q14994)
Assay: qHTS assay to identify small molecule antagonists of the constitutive androstane receptor (CAR) signaling pathway (AID 1224838); also: nearly all actives have a fitted effect of over 40% in size
Details: HepG2-CYP2B6-hCAR luciferase, CITCO-stimulated, 24 h; series mostly up to 92.4 µM
Procedure, shortened: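 HepG2 cells stably co-transfected with hCAR and a CYP2B6-2.2kb luciferase reporter were seeded 4 h before compound addition at 15 concentrations. Cells were stimulated with 50 nM CITCO (final) for 24 h at 37 C; luciferase luminescence was then read.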

Sequence of Nuclear receptor subfamily 1 group I member 3 (Homo sapiens) (Q14994 whole entry, looked up): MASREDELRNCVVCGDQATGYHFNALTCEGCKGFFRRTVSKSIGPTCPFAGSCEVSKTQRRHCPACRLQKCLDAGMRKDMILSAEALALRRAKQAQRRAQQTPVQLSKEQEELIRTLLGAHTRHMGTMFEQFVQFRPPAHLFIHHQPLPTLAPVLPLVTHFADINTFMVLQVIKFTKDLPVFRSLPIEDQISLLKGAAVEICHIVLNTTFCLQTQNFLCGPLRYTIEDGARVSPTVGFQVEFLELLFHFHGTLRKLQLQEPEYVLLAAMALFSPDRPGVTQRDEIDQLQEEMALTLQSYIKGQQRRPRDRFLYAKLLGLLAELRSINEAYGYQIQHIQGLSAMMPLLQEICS

Row | SMILES | outcome
1 | CC(=O)OC1CCC(C(C)(C)C)CC1 (stereo not given) | inactive
2 | CCCCCCCCCCCBr | inactive
3 | Cc1cc(=O)oc2cc(O[C@@H]3SC[C@@H](O)[C@H](O)[C@H]3O)ccc12 | inactive
4 | CC[N+](C)(CC)CC | inactive
5 | COc1cc(OC)cc(OC)c1 | inactive
6 | O=S(=O)(O)c1ccc(Cl)cc1 | inactive
7 | CC1=C(O)C(=O)CO1 | inactive
8 | CCOC(=O)CN1CCCC1=O | inactive

Target: Nuclear receptor subfamily 1 group I member 3 (Homo sapiens) (UniProt Q14994)
Assay: qHTS assay to identify small molecule agonists of the constitutive androstane receptor (CAR) signaling pathway (AID 1224839); also: nearly all actives have a fitted effect of over 15% in size; also: potency is read from the fitted curve at half-maximal effect
Details: HepG2 hCAR CYP2B6-luciferase, agonist mode, 24 h; series mostly up to 92.4 µM
Procedure, shortened: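 Readout: firefly luciferase luminescence via ONE-Glo. System: HepG2 double-stable for hCAR and CYP2B6-2.2kb. Conditions: 15-point compound titration, PK11195 at 0.75 uM final, 24 h incubation.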

Row | SMILES | Potency
9 | Cc1ccc(NC(N)=O)cc1 | inactive
10 | CCCC(=O)C(CC)Sc1ccoc1C (stereo not given) | inactive
11 | CCOC(=O)c1ccc(N(C)C)cc1 | 30.6 µM (active)
12 | COc1cc(NS(=O)(=O)c2ccc(N)cc2)ncn1 | inactive
13 | O=Cc1ccccc1S(=O)(=O)O | inactive
14 | CC(C)(O)c1ccc(C(C)(C)O)cc1 | inactive
15 | COc1cc(C(=O)NC2CCCNC2)cc(OC)c1OC (stereo not given) | inactive
16 | CCCCC(CC)CCC(CC(C)C)OS(=O)(=O)O (stereo not given) | inactive
17 | Nc1cc(S(=O)(=O)O)ccc1O | inactive
18 | O=C(O)COc1ccc2ccccc2c1 | inactive
19 | O=S(=O)(O)CC(O)CCl (stereo not given) | inactive
20 | Cc1cc(N)no1 | inactive
21 | CCCCCCC(O)CO (stereo not given) | inactive
22 | C=CCOC(=O)CCCCCCCC | inactive
23 | Cc1cc(C)c(C)c(C)c1 | inactive
24 | Cc1cc2c(cc1CC(=O)c1sccc1S(=O)(=O)Nc1onc(C)c1Cl)OCO2 | inactive
25 | C=C(C)C(=O)OCCOC1CC2CC1C1C=CCC21 (stereo not given) | inactive
26 | CC(=O)OC1CCC(C(C)(C)C)CC1 (stereo not given) | inactive
27 | CCCCCCCCCCCBr | inactive
28 | CC[N+](C)(CC)CC | inactive
29 | COc1cc(OC)cc(OC)c1 | inactive
30 | O=S(=O)(O)c1ccc(Cl)cc1 | inactive
31 | CC1=C(O)C(=O)CO1 | inactive
32 | CCOC(=O)CN1CCCC1=O | inactive

Tested on: not listed separately
Assay: qHTS assay to identify small molecule antagonists of the estrogen related receptor signaling pathway with the pleiotropic PPARgamma coactivator (PGC) from Tox21 10K library - cell viability counter screen (AID 1224840; active = well fitted cell-killing curve with a large enough effect in the repeat runs, not every such curve was filed as active; also: nearly all actives have a fitted effect of over 40% in size)
Details: PGC/ERR reporter cells viability, CellTiter-Fluor, 17.5 h; series mostly up to 92.4 µM
Procedure, shortened: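 PGC/ERR cells were seeded at 2,000 cells/well and left 6 hours at 37 C/5% CO2 before pin-tool addition of compounds in DMSO. After 17.5 hours at 37 C, CellTiter-Fluor was added and fluorescence read 30 minutes later.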

Row | SMILES | outcome
33 | Nc1nc(Cl)cc(Cl)n1 | inactive
34 | Cc1ccc(NC(N)=O)cc1 | inactive
35 | Cc1ccc(O)c(C(=O)c2ccccc2)c1 | inactive
36 | CCOC(=O)c1ccc(N(C)C)cc1 | inactive
37 | COC(=O)c1c(C)cc(O)c(C)c1O | inactive
38 | COc1cc(NS(=O)(=O)c2ccc(N)cc2)ncn1 | inactive
39 | O=Cc1ccccc1S(=O)(=O)O | inactive
40 | CC(C)(O)c1ccc(C(C)(C)O)cc1 | inactive
41 | Cc1nc2ccc(Cl)cc2[nH]1 | inactive
42 | COC(=O)C(c1ccccc1Cl)N1CCc2sccc2C1 (stereo not given) | inactive
43 | CC1(C)S[C@@H]2[C@H](NC(=O)Cc3ccccc3)C(=O)N2[C@H]1C(=O)O (tested in a mixture with another compound) | inactive
44 | O=C(O)COc1ccc2ccccc2c1 | inactive
45 | O=S(=O)(O)CC(O)CCl (stereo not given) | inactive
46 | O=C(c1ccccc1)c1cccc(O)c1 | inactive
47 | O=C1Nc2ccccc2C1=O | inactive
48 | CCCC(C)C(O)CC (stereo not given) | inactive
49 | NNC(=O)OCc1ccccc1 | inactive
50 | C=CCOC(=O)CCCCCCCC | inactive
51 | Cc1cc2c(cc1CC(=O)c1sccc1S(=O)(=O)Nc1onc(C)c1Cl)OCO2 | inactive
52 | O=C(O)CCCCCCCCCC(=O)O | inactive
53 | CCCCCCCCCCCBr | inactive
54 | Cc1cc(=O)oc2cc(O[C@@H]3SC[C@@H](O)[C@H](O)[C@H]3O)ccc12 | inactive
55 | CCN1CCN(C(=O)N[C@@H](C(=O)N[C@@H]2C(=O)N3[C@@H]2SC(C)(C)[C@H]3C(=O)O)c2ccccc2)C(=O)C1=O | inactive
56 | CC[N+](C)(CC)CC | inactive
57 | COc1cc(OC)cc(OC)c1 | inactive
58 | O=S(=O)(O)c1ccc(Cl)cc1 | inactive
59 | CC1=C(O)C(=O)CO1 | inactive
60 | CCOC(=O)CN1CCCC1=O | inactive

Tested on: not listed separately
Assay: qHTS assay to identify small molecule antagonists of the estrogen related receptor signaling pathway with the pleiotropic PPARgamma coactivator (PGC) from Tox21 10K library (AID 1224841; call rule not given here; also: actives are mostly falling curves and most rising ones were filed inactive; nearly all actives have a fitted effect of over 50% in size; also: potency is read from the fitted curve at half-maximal effect)
Details: PGC/ERR reporter cell line, ONE-Glo luciferase, 18 h; series mostly up to 92.4 µM
Procedure, shortened: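 PGC/ERR reporter cells were seeded at 2,000 cells/well and held 6 hours at 37 C/5% CO2 before pin-tool addition of compounds in DMSO. After 18 hours at 37 C, One-Glo was added and luminescence read after 30 minutes at room temperature.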

Row | SMILES | Potency
61 | Nc1nc(Cl)cc(Cl)n1 | inactive
62 | Cc1ccc(O)c(C(=O)c2ccccc2)c1 | inactive
63 | Nc1cc(S(=O)(=O)O)ccc1O | inactive
64 | O=C1Nc2ccccc2C1=O | 13.6 µM (active)
65 | CCCC(C)C(O)CC (stereo not given) | inactive
66 | NNC(=O)OCc1ccccc1 | inactive
67 | Cc1cc(C)c(C)c(C)c1 | inactive
68 | C=C(C)C(=O)OCCOC1CC2CC1C1C=CCC21 (stereo not given) | inactive
69 | O=C(O)CCCCCCCCCC(=O)O | inactive
70 | CCN1CCN(C(=O)N[C@@H](C(=O)N[C@@H]2C(=O)N3[C@@H]2SC(C)(C)[C@H]3C(=O)O)c2ccccc2)C(=O)C1=O | inactive

Tested on: not listed separately
Assay: qHTS assay to identify small molecule agonists of the estrogen related receptor signaling pathway with the pleiotropic PPARgamma coactivator (PGC) from Tox21 10K library (AID 1224842); also: nearly all actives have a fitted effect of over 15% in size
Details: PGC/ERR reporter cell line, luciferase ONE-Glo, 18 h; series mostly up to 92.4 µM
Procedure, shortened: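 Luminescence from One-Glo (30 min, room temperature) measured after PGC/ERR cells had 18 h at 37 C with pinned compound (23 nL in DMSO). Cells had been seeded at 2,000 per well and pre-incubated 6 h.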

Row | SMILES | Potency
71 | Nc1nc(Cl)cc(Cl)n1 | inactive
72 | CCCC(C)C(O)CC (stereo not given) | inactive
73 | NNC(=O)OCc1ccccc1 | inactive
74 | Cc1cc(C)c(C)c(C)c1 | inactive
75 | CCN1CCN(C(=O)N[C@@H](C(=O)N[C@@H]2C(=O)N3[C@@H]2SC(C)(C)[C@H]3C(=O)O)c2ccccc2)C(=O)C1=O | inactive

Target: Thyrotropin receptor (Homo sapiens) (UniProt P16473)
Assay: qHTS assay to identify small molecule agonists of the thyroid stimulating hormone receptor (TSHR) signaling pathway (AID 1224843; calls by dose curve; also: nearly all actives have a fitted effect of over 45% in size; also: potency is read from the fitted curve at half-maximal effect)
Details: TSHR-HEK293 cells, cAMP HTRF, agonist mode, 30 min; series mostly up to 92.4 µM
Procedure, shortened: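 HEK293 cells stably bearing the thyrotropin receptor were plated at 800 cells/well and challenged with compound (30 min, RT). Accumulated cAMP was quantified via cAMP-d2 competing for cryptate-tagged antibody.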

Sequence of Thyrotropin receptor (Homo sapiens) (P16473 whole entry, looked up): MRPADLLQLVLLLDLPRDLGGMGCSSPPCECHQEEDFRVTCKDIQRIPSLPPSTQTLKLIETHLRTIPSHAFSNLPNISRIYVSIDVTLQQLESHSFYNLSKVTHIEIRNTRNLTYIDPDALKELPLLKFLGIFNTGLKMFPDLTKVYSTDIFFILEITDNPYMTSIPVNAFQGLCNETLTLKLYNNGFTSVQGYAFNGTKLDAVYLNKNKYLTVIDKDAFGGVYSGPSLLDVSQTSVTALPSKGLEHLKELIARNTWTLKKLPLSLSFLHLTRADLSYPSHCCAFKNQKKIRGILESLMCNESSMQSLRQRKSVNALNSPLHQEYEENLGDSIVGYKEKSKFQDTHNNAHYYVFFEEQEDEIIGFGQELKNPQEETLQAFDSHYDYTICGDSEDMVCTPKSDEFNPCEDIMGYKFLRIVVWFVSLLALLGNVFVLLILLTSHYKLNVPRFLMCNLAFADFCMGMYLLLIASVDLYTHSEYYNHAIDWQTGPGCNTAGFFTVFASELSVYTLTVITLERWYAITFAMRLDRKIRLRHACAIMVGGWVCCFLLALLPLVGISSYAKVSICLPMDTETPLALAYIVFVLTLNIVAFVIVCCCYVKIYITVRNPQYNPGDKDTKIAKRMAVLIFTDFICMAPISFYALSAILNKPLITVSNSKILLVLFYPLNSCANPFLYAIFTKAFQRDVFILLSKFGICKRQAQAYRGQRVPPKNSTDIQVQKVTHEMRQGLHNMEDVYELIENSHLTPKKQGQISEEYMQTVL

Row | SMILES | Potency
76 | Cc1ccc(NC(N)=O)cc1 | inactive
77 | CCCC(=O)C(CC)Sc1ccoc1C (stereo not given) | inactive
78 | Cc1ccc(O)c(C(=O)c2ccccc2)c1 | inactive
79 | COc1cc(NS(=O)(=O)c2ccc(N)cc2)ncn1 | inactive
80 | Clc1ccc2c(c1)Nc1ccccc1S2 | inactive
81 | CC(C)(O)c1ccc(C(C)(C)O)cc1 | inactive
82 | COc1cc(C(=O)NC2CCCNC2)cc(OC)c1OC (stereo not given) | inactive
83 | Cc1nc2ccc(Cl)cc2[nH]1 | inactive
84 | COC(=O)C(c1ccccc1Cl)N1CCc2sccc2C1 (stereo not given) | 16.8 µM (active)
85 | CC1(C)S[C@@H]2[C@H](NC(=O)Cc3ccccc3)C(=O)N2[C@H]1C(=O)O (tested in a mixture with another compound) | inactive
86 | CCCCC(CC)CCC(CC(C)C)OS(=O)(=O)O (stereo not given) | inactive
87 | O=C(c1ccccc1)c1cccc(O)c1 | inactive
88 | O=C1Nc2ccccc2C1=O | inactive
89 | CCCC(C)C(O)CC (stereo not given) | inactive
90 | Cc1cc(N)no1 | inactive
91 | NNC(=O)OCc1ccccc1 | inactive
92 | O=C(O)CCCCCCCCCC(=O)O | inactive
93 | CC(=O)OC1CCC(C(C)(C)C)CC1 (stereo not given) | inactive
94 | Cc1cc(=O)oc2cc(O[C@@H]3SC[C@@H](O)[C@H](O)[C@H]3O)ccc12 | inactive
95 | CCN1CCN(C(=O)N[C@@H](C(=O)N[C@@H]2C(=O)N3[C@@H]2SC(C)(C)[C@H]3C(=O)O)c2ccccc2)C(=O)C1=O | inactive
